RGS7-Gao reg = regulators of human RGS7-Galphao interaction | binding response (% of control), % at 10 µM | Multiplexed bead flow cytometry, RGS7-Galphao binding; actives lie on both sides | P09471 | actives 0.35% (n = 220,000); in the data active = binding response below about 49% or above about 150%; inconclusive = no clear call, values can overlap the other calls; inactive = in between;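 note: fluorescent Galphao held in activated GDP-AlF4 state binding bead-coupled RGS7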
GSH fluor = compound fluoresces at 488/530 nm on GSH beads | actives 0.25% (n = 190,000) | fluorescence (KMESF) at 10 µM | GSH beads flow cytometry, compound fluorescence 488/530 nm; hits give high values; in the data active = fluorescence above about 89;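 note: glutathione beads carrying GST-tagged Bcl family fusion proteins plus one bare bead set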
RGS16-Gao HTS = RGS16-Galphao interaction regulator (human) | bead-based flow cytometry RGS16-Galphao binding, fluorescence; actives lie on both sides | actives 0.38% (n = 220,000) | AID 1441 | binding response (% of control), % at 10 µM;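 note: Galphao activated by GDP with aluminum fluoride before binding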
RGS8-Gao = human RGS8-Galphao interaction regulation; multiplexed bead flow cytometry, RGS8-Galphao binding; actives lie on both sides; actives 0.34% (n = 220,000); response (percent of control binding), % at 10 µM; AID 1423; in the data active = response below about 60% or above about 140%; inactive = in between;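 note: Galphao activated as the GDP aluminium fluoride complex binding bead-coupled RGS8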
Avidin bead fluor = avidin bead compound fluorescence profile; Avidin beads, compound fluorescence 488/530 nm, flow cytometry; hits give high values; fluorescence (KMESF) at 10 µM; actives 0.38% (n = 220,000); in the data active = fluorescence above about 47
RGS4-Gao reg = modulates binding of RGS4 to human Galphao; binding response (% of control), % at 10 µM; P09471; AID 1415; Multiplexed bead flow cytometry; actives lie on both sides; actives 0.33% (n = 220,000); in the data active = binding response below about 49% or above about 150%; inactive = in between;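 note: fluorescent Galphao activated with aluminum fluoride binding bead-coupled RGS4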
RGS-Gao = regulators of human RGS4-Galphao interaction; shares compounds with RGS16-Gao HTS; multiplexed bead flow cytometry, RGS–Galpha-o binding; RGS4–Galpha-o binding response, % at 10 µM; actives 99% (n = 1,600); AID 1504;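 note: fluorescently labeled Galpha-o bound to GDP with aluminium fluoride binding biotinylated RGS beads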
Biotin-avidin = interferes with biotinylated probe binding to avidin beads; 1,700 tested, under 10 active; streptavidin beads, fluorescein-biotin binding, flow cytometry; inhibition, % at 10 µM; AID 1783; shares compounds with RGS16-Gao HTS;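 active = inhibition above 50%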;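 note: median green fluorescence of gated singlet beads compared with DMSO control wells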
RGS8-Gao confirm = confirmation of regulators of human RGS8-Galphao interaction; shares compounds with RGS16-Gao HTS; bead-based flow cytometry RGS8-Galphao binding, fluorescence; actives lie on both sides; binding response (% of control), % at 10 µM; actives 3% (n = 1,700); in the data active = binding response below about 72% or above about 130%; inactive = in between;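 note: Galphao activated as GDP AlF4 complex before binding bead RGS8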
RGS7-Gao confirm = RGS7-Galphao interaction regulation, single point confirmation; shares compounds with RGS16-Gao HTS; bead-based flow cytometry RGS7-Galphao binding; actives lie on both sides; response (percent of control binding), % at 10 µM; actives 7.8% (n = 1,700); in the data active = response below about 75% or above about 130%; inactive = in between;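 note: fluorescent Galphao activated with GDP and aluminum fluoride binding bead-coupled RGS7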
RGS16-Gao conf = confirmation of regulators of human RGS16-Galphao interaction; actives 4% (n = 1,700); AID 1838; bead-based flow cytometry, RGS16-Galphao binding; actives lie on both sides; shares compounds with RGS16-Gao HTS; response (% of control binding), % at 10 µM; in the data active = response below about 74% or above about 130%; inactive = in between;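 note: Galphao activated as the GDP aluminium fluoride complex binding bead-coupled RGS16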
RGS4-Gao confirm = confirmation of regulators of human RGS4-Galphao interaction | shares compounds with RGS16-Gao HTS | RGS4-Galphao binding, multiplexed bead flow cytometry; actives lie on both sides | binding response (% of control), % at 10 µM | actives 4% (n = 1,700); in the data active = binding response below about 74% or above about 130%; inactive = in between
RGS19-Gao single = RGS19-Galphao interaction regulation, single point confirmation; shares compounds with RGS16-Gao HTS; bead-based flow cytometry RGS19-Galphao binding; actives lie on both sides; response (percent of control binding), % at 10 µM; actives 5% (n = 1,700); AID 1841; in the data active = response below about 50% or above about 160%; inactive = in between
Target sequence (P09471 whole entry, looked up): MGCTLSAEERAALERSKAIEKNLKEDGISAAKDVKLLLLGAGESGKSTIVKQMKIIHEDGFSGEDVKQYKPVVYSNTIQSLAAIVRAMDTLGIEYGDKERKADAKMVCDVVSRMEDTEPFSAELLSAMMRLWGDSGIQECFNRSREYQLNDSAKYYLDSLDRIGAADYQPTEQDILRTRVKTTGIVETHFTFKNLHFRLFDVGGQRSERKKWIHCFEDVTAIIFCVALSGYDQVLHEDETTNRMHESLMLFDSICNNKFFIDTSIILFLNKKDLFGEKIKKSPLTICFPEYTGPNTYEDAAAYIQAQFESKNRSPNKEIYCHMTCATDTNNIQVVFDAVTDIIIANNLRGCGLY
Target sequence (P49795 whole entry, looked up): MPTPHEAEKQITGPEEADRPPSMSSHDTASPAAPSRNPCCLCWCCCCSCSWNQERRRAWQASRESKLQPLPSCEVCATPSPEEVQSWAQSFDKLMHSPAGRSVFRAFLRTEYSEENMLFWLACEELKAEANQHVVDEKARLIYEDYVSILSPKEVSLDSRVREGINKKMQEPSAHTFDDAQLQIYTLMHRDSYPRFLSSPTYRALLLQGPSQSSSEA
A number is an active result; 0 = inactive; ? = inconclusive; - = no result given; [ ] = dose if it differs, or a comment. The list is not random: actives were taken first. Their share in the collection is about 1.2%. Unless noted, the rule behind the calls is not given here.

SMILES | RGS7-Gao reg | GSH fluor | RGS16-Gao HTS | RGS8-Gao | Avidin bead fluor | RGS4-Gao reg | RGS-Gao | Biotin-avidin | RGS8-Gao confirm | RGS7-Gao confirm | RGS16-Gao conf | RGS4-Gao confirm | RGS19-Gao single
COc1ccc(C(CCNCc2ccc(OC(C)C)cc2)C(C)C)cc1 (centres undefined) | ? | - | -5.3 | 8.9 | 0 | -9.6 | - | 0 | 0 | 0 | 0 | 0 | 0
CCCC(CCC(=O)Nc1cccc([N+](=O)[O-])c1)C(=O)O (centres undefined) | ? | - | 0 | 0 | 0 | 0 | - | - | - | - | - | - | -
O=C(CSc1nc(O)cc(=O)n1C1CCCC1)Nc1cccc(Cl)c1Cl | 0 | 0 | 0 | 0 | 0 | 0 | - | - | - | - | - | - | -
COCCCNC(=O)COc1ccc(S(=O)(=O)NCc2ccccc2)cc1Cl | 275[activator] | 0 | 0 | 407[activator] | 0 | 314[activator] | - | 0 | 0 | 0 | 0 | 0 | 0
CCOC(=O)c1sc2nc(C)nc(SCC(=O)N(C)C3CCS(=O)(=O)C3)c2c1C (centres undefined) | 0 | 0 | 0 | 0 | 0 | 0 | - | - | - | - | - | - | -
CC1Cc2ccccc2N1C(=S)NC(=O)C1(C)CC1(Cl)Cl (centres undefined) | 13 | 0 | 7.2 | 31 | 0 | 8.4 | - | 0 | 0 | 0 | 0 | 0 | 0
CN(Cc1ccccc1)CC(O)COc1ccc(CNCc2ccc(Cl)s2)cc1 (centres undefined) | 0 | 0 | 0 | 0 | 0 | 0 | - | - | - | - | - | - | -
COc1ccccc1CNC(=O)CCSCc1cccc(Cl)c1 | 0 | 0 | 0 | 146[activator] | 0 | 0 | 99 | 0 | 0 | 0 | 0 | 0 | 0
C#CCSc1nnc(-c2ccccc2)c(=O)[nH]1 | 17 | 0 | 10 | 13 | 0 | 21 | - | 0 | 0 | 0 | 0 | 0 | 0
COc1ccc(-n2ncc3c(N4CCN(Cc5ccccc5)CC4)ncnc32)cc1 | ? | 0 | 0 | 0 | 0 | 0 | - | - | - | - | - | - | -
CCCCc1ccc(NC(=S)N2CCC(O)CC2)cc1 | 0 | 0 | 0 | 0 | 0 | 0 | - | - | - | - | - | - | -
CN1CCN(C(CNS(=O)(=O)c2ccc(Cl)cc2)c2cccnc2)CC1 (centres undefined) | 157[activator] | 0 | 0 | 0 | 130 | 0 | 110 | 0 | 0 | 0 | 0 | 0 | 0
COc1ccc(CN2CCc3ccccc3C2)c(OC)c1 | ? | - | 0 | 0 | 0 | 0 | - | - | - | - | - | - | -
CC(C)CC1CC(C)(c2csc(NNC(=O)c3ccccc3)n2)OC1=O (centres undefined) | 0 | 0 | 0 | 0 | 0 | 0 | - | - | - | - | - | - | -
Cc1cc(C(=O)NC2Cc3ccccc3C2)c(C)o1 | ? | - | 0 | 0 | 0 | 0 | - | - | - | - | - | - | -
Cc1cccc(Nc2nc(-c3c(C)nc4ccccn34)cs2)c1 | 0 | 0 | 0 | 0 | 0 | 0 | - | - | - | - | - | - | -
Cc1ccc(-c2nc(CN(C)Cc3cccc4cnccc34)c(C)o2)s1 | 0 | 0 | 0 | 0 | 0 | 0 | - | - | - | - | - | - | -
CCOC(=O)C(C(=O)OCC)C(Nc1ccccc1)c1ccccc1 (centres undefined) | 0 | 0 | 9.4 | 0 | 0 | 0 | 76.9 | 0 | 0 | 0 | 0 | 0 | 0
CCOC(=O)c1nc2sc3c(c2c(=O)n1C(C)C(=O)OCC)CCCC3 (centres undefined) | 0 | 0 | 0 | 0 | 0 | 0 | - | - | - | - | - | - | -
